From PubChem BioAssay (NCI) come the findings set out here.

The panel holds about 83,000 compounds, 20% with a hit somewhere; the sample as a whole holds those more often.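 Values shown are percent growth following 48 h exposure of cells in 96-well plates to a single concentration of compound; below 10 was considered active.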 Values without a mark were called inactive. Calls of active or inactive are those of the source.

The subject of this assay is NCI-H322M lung. Put plainly: NCI-60 one-dose screen, 48 h (100 = growth as untreated, 0 = no growth, -100 = all killed). The following applies: 10 µM. On the procedure:
Growth inhibition of the NCI-H322M human Non-Small Cell Lung tumor cell line is measured as a screen for anti-cancer activity. Cells are grown in 96 well plates and exposed to the test compound for 48 hours. Compounds are tested at a single concentration, which is 10^-5 M for most compounds. The reported endpoint is percent growth (GI% or GIPRCNT), where numbers from 0 - 100% represent growth inhibition, and numbers from -100% - 0 represent cell death. For example, a value of 40 represents 60% growth inhibition. A value of 0 means no net growth occurred over the course of the experiment. A value of -40 indicates 40% of cells at the beginning of the experiment died by the end of the experiment. A value of -100 means all cells are dead at the end of the experiment.
NCI-60 Human Tumor Cell Lines Screen was performed using the standard one-dose NCI protocol, which is described in more detail at https://dtp.cancer.gov/discovery_development/nci-60/default.htm.
Compounds with GIPRCNT values below 10 were considered active. Activity score was based on GIPRCNT using the following formula: […]
Score is 0 for GIPRCNT values of 100 or above, 50 for GIPRCNT values of 0, and 100 for GIPRCNT values of -100.
Turning to `C#CCCCN(CCNc1ccnc2cc(Cl)ccc12)C(=O)CCC(=O)O[C@@H]1O[C@@H]2OC3(C)CC[C@H]4[C@H](C)CC[C@@H]([C@H]1C)[C@@]24OO3`, the growth is 65.1%.

In the case of `COc1cc(OC)c(/C=C/C(=O)c2nc3ccccc3n2Cc2ccc(F)cc2)c(OC)c1`, the growth was 104%.

On to `COc1cc(OC)c(S(=O)(=O)N(CCCl)CCCl)cc1C(=O)/C=C/c1ccc(C)cc1`, for which the growth is 89.1%.

Consider `COc1ccc(OC)c(/C=C/C(=O)c2nc3ccccc3n2Cc2ccc(F)cc2)c1`, for which the growth was 6.69% (active).

For the molecule `CC(C)C[C@H](NC(=O)CNC(=O)C[C@H]1O[C@@H]2OC3(C)CC[C@H]4[C@H](C)CC[C@@H]([C@H]1C)[C@@]24OO3)B(O)O`, the growth was 51.6%.

`O=C(/C=C/c1ccc(Br)cc1)c1nc2ccccc2n1Cc1ccc(Br)cc1`: the growth was 39%.

On to `CC12OOC(C)(OO1)C2CCC(=O)OCCNc1ccnc2cc(Cl)ccc12` (stereo not given), for which the growth is 96.6%.

As to `CC[C@]12C=CCN3CC[C@@]4(c5ccc(OC)cc5N(C)[C@H]4[C@@](O)(C(=O)OC)[C@@H]1OC(=O)CCC[P+](C1CCCCC1)(C1CCCCC1)C1CCCCC1)[C@@H]32`, the growth was 24.5%.

`CC12CCC3(CCC(=O)NCCCNc4ccnc5cc(Cl)ccc45)[C@@](C)(OO[C@]3(C)O1)O2`: the growth was 27.5%.

In the case of `COC(=O)c1ccc(-n2cc(CCCN(CCNc3ccnc4cc(Cl)ccc34)C(=O)CCC(=O)O[C@@H]3O[C@@H]4OC5(C)CC[C@H]6[C@H](C)CC[C@@H]([C@H]3C)[C@@]46OO5)nn2)cc1`, the growth was 71%.

For the molecule `COc1cc(OC)c(S(=O)(=O)N(CCCl)CCCl)cc1C(=O)/C=C/c1cc(OC)c(OC)c(OC)c1`, the growth is 12.9%.

For `O=C(/C=C/c1ccccc1)c1nc2ccccc2n1Cc1ccc(F)cc1`, the growth was 37%.

Take `N#C[Se]CC(=O)Nc1cccc(C(F)(F)F)c1`: the growth was -19.6% (active).

For the molecule `C[C@H]1[C@H](OC(=O)CCC(=O)N(CCCc2cn(-c3ccc([N+](=O)[O-])cc3)nn2)CCNc2ccnc3cc(Cl)ccc23)O[C@@H]2OC3(C)CC[C@H]4[C@H](C)CC[C@@H]1[C@@]24OO3`, the growth was 81.5%.

With `CC1=C2C(=C[C@@](C)(COP(=O)(Oc3ccccc3)Oc3ccccc3)[C@@H]2O)C(=O)[C@@](C)(O)C12CC2`, the growth was -59.5% (active).

Consider `C#CC[Se]C(=O)c1ccc2n[se]nc2c1`, for which the growth is 12%.

As to `O=C(/C=C/c1ccc(Cl)cc1)c1nc2ccccc2n1Cc1ccc(F)cc1`, the growth is 53.5%.

As for `O=C(/C=C/c1cccc(Br)c1)c1nc2ccccc2n1Cc1ccc(Br)cc1`, the growth was 51.9%.

With `CC[C@@]12CC(C(=O)OC)=C3Nc4cc5c(cc4[C@@]34CCN(C[C@H]3O[C@H]31)[C@@H]24)[C@@H]1[C@H](O5)[C@@H](O)[C@@]2(CC)CC(C(=O)OC)=C3Nc4cc(OC)ccc4[C@@]34CCN1[C@@H]24`, the growth is 25.1%.

Turning to `CC[C@]12C=CCN3CC[C@@]4(c5ccc(OC)cc5N(C)[C@H]4[C@@](O)(C(=O)OC)[C@@H]1OC(=O)CCCC[P+](c1ccc(OC)cc1)(c1ccc(OC)cc1)c1ccc(OC)cc1)[C@@H]32`, the growth is -89.6% (active).

For the molecule `C[C@H]1[C@@H](CC(=O)N[C@@H](Cc2coc3ccccc23)B(O)O)O[C@@H]2OC3(C)CC[C@H]4[C@H](C)CC[C@@H]1[C@@]24OO3`, the growth was 19.6%.

On to `Cc1ccc2[nH]c(=S)n(-c3ccc(F)cc3)c(=O)c2c1`, for which the growth was 99%.

As for `O=C(/C=C/c1ccccc1Cl)c1nc2ccccc2n1Cc1ccc(F)cc1`, the growth was -42.1% (active).

Consider `CN(C)CCc1cn(C2CCC2)c2cccc(O)c12`, for which the growth was 91.2%.

With `O=C(NC([Se])=NC1CCCCC1)c1ccccc1`, the growth is 4.78% (active).

For `COC(=O)C[C@](O)(CCC(C)C)C(=O)O[C@@H]1C(OC)=C[C@]23CCCN2CCc2cc4c(cc2[C@H]13)OCO4`, the growth was -25.1% (active).

Consider `CC[C@]12C=CCN3CC[C@@]4(c5ccc(OC)cc5N(C)[C@H]4[C@@](O)(C(=O)OC)[C@@H]1OC(=O)CCCC[P+](c1ccc(C)cc1)(c1ccc(C)cc1)c1ccc(C)cc1)[C@@H]32`, for which the growth was -97.6% (active).

As for `O=C(/C=C/c1ccco1)c1nc2ccccc2n1Cc1ccc(Br)cc1`, the growth is 62.2%.

With `CC1=C(CCC=O)C2=C(C)C3(CC3)[C@@](C)(O)C(=O)C2=C1`, the growth is -84.9% (active).

With `COCCOCCOCCOc1ccc(-n2cc(CCCN(CCNc3ccnc4cc(Cl)ccc34)C(=O)CCC(=O)O[C@@H]3O[C@@H]4OC5(C)CC[C@H]6[C@H](C)CC[C@@H]([C@H]3C)[C@@]46OO5)nn2)cc1`, the growth was 69.2%.

`C#CC[Se]C(=O)c1ccc(C(=O)[Se]CC#C)s1`: the growth was 14.5%.

Take `O=C(/C=C/c1ccc(Cl)cc1)c1nc2ccccc2n1Cc1ccc(Br)cc1`: the growth is 78.8%.

Regarding `COC(=O)C[C@](O)(CCC(C)C)C(=O)O[C@H]1C(OC)=C[C@@]23CCCN2CCc2cc4c(cc2[C@@H]13)OCO4`, the growth was -9.27% (active).

Turning to `CC[C@]12C=CCN3CC[C@@]4(c5ccc(OC)cc5N(C)[C@H]4[C@@](O)(C(=O)OC)[C@@H]1OC(=O)CCC[P+](c1ccc(F)cc1)(c1ccc(F)cc1)c1ccc(F)cc1)[C@@H]32`, the growth is 65.2%.

Take `COCCOCCOCCOc1ccc(-n2cc(-c3ccc(O[C@H]4O[C@@H]5OC6(C)CC[C@H]7[C@H](C)CC[C@@H]([C@H]4C)[C@@]57OO6)cc3)nn2)cc1`: the growth is 86.1%.

As to `O=C(NC([Se])=NC1CCCCC1)c1ccc2c(c1)OCO2`, the growth was 11.9%.

In the case of `CC[C@]12C=CCN3CC[C@@]4(c5ccc(OC)cc5N(C)[C@H]4[C@@](O)(C(=O)OC)[C@@H]1OC(=O)CCCC[P+](C1CCCCC1)(C1CCCCC1)C1CCCCC1)[C@@H]32`, the growth was 16.1%.

Regarding `CC1=C(COCCOC(=O)c2ccc(S(=O)(=O)F)cc2)C2=C(C)C3(CC3)[C@@](C)(O)C(=O)C2=C1`, the growth is -25.8% (active).

For `CCC[Se]C(=O)c1ccc(C(=O)[Se]CCC)s1`, the growth was -33.4% (active).

`O=C(NCCCCC(c1ccc(F)cc1)c1ccc(F)cc1)Nc1ccc([N+](=O)[O-])c(C(F)(F)F)c1`: the growth was 6.54% (active).
